Our source for the Potency and outcome values is PubChem BioAssay (NCATS).

A short description of test [1]: qHTS to identify inhibitors of the type 1 interferon - major histocompatibility complex class I in skeletal muscle: primary screen against the NCATS Pharmaceutical Collection (AID 1347407). Put shortly: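 Luminescence from HiBiT-tagged endogenous HLA-B*08:01 served as the read-out of IFN-beta-induced MHC class I in CRISPR-engineered C25cl48 myoblasts. Cells received 4 ng/ml IFN-beta plus compound (high final 46 uM, […]) for 24 h.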

Test [2] has as its target Protein phosphatase 1D (Homo sapiens) (UniProt O15297). As to the kind of experiment: RapidFire Mass Spectrometry qHTS Assay for Modulators of WT P53-Induced Phosphatase 1 (WIP1) (AID 1347424).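 Also: amount of dephosphorylated VEPPL-S-QETFS peptide product formed by WIP1; series mostly up to about 63 µM.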 An outline of the steps:
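10 nM WIP1 preincubated with compounds 1 hr at room temperature in pH 7.5 Tris buffer with 30 mM MgCl2, 1 mM TCEP; 2 uM VEPPL-pS-QETFS phosphopeptide for 5 min, formic acid quench; dephosphorylated product quantified by RapidFire MS against labelled standard.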

Test [3] has the same target. As to the kind of experiment: Rhodamine-PBP qHTS Assay for Modulators of WT P53-Induced Phosphatase 1 (WIP1) (AID 1347425). Put shortly:
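WIP1 (5 nM final) was preincubated with compound for 1 hour at room temperature. It then dephosphorylated 10 uM VEPPL-pS-QETFS peptide in Tris-HCl pH 7.5 with 30 mM MgCl2. Released Pi was detected by 10 uM Rh-PBP fluorescence (ex 525/em 598 nm) read at 1-min intervals for 11 min, as delta f1 - f0.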

Test [4] is described as follows: Primary qHTS for inhibitors of La Crosse Virus (LACV) - induced cell death in SH-SY5Y cells (AID 1508616).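 Also: top concentration of the series differs between compounds; higher means more rescue of cells from virus-induced death.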 An outline of the steps: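 SH-SY5Y cells (6000/well) plated 24 h, then given compounds by pin transfer and LACV at 0.01 MOI for 6 days at 37C. Viability measured by ATPLite luminescence, normalized to infected DMSO and uninfected DMSO.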
Test [5] concerns the target Calcium and integrin-binding protein 1 (Homo sapiens) (UniProt Q99828). As to the kind of experiment: Primary qHTS for Identification of Calcium Integrin Binding Protein 1 (CIB1) Competitor (AID 1508620). Also: potency is read from the fitted curve at half-maximal effect. An outline of the steps: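 Fluorescence polarization competition: GST-tagged CIB1 (1 uM final) preincubated with compound 15 min at room temperature, then FITC-labelled alphaIIb peptide (100 nM final) added. After 15 min at room temperature, polarization read at Ex 480/Em 540.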

Test [6] can be described thus: Counterscreen qHTS for small molecule stabilizers of the endoplasmic reticulum resident proteome: GLuc-NoTag assay (AID 1508627). Also: potency is read from the fitted curve at half-maximal effect. Put shortly: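 SH-SY5Y cells stably expressing constitutively secreted GLuc without SERCaMP tag, exposed to compound for 19 hr, then to 100 nM thapsigargin for 4 hr at 37C. Medium luciferase was read by coelenterazine luminescence without lysis.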

The target of test [7] is Calcium and integrin-binding protein 1 (Homo sapiens) (UniProt Q99828). Briefly: Confirmatory qHTS for Identification of Calcium Integrin Binding Protein 1 (CIB1) Competitor (AID 1508617). Also: nearly all actives have a fitted effect of over 65% in size. Also: potency is read from the fitted curve at half-maximal effect. Put shortly:
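FP competition: CIB1-GST (1 uM final) in 5 mM HEPES pH 7.4, 125 mM NaCl, 5 mM CaCl2, 0.01% Tween20 preincubated 15 min RT with compounds (up to 114 uM), then FITC-alphaIIb peptide (100 nM), 15 min RT; Ex 480/Em 540.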

Test [8] can be described thus: qHTS for inhibitors of adenylyl cyclases using a fission yeast platform: a pilot screen against the NCATS LOPAC library (AID 1347410). Put shortly:
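Fission yeast qHTS: CHP2027 cells (AC9-GNAS-PDE4D2, fbp1-GFP), 5x10^6 cells/mL working density, EMM + His/Lys/Ura; LOPAC at up to 57 µM final; 18 h dark, 30C; GFP by laser cytometry. DPI positive control, DMSO vehicle.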

Test [9] concerns the target Single-stranded DNA cytosine deaminase (Homo sapiens) (UniProt Q9GZX7). As to the kind of experiment: Validation qHTS assay for inhibitors of Activation Induced Cytidine Deaminase (AID): AID signal (AID 1347429). An outline of the steps:
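FRET deamination assay: 1 uM AID (4/3x stock) with UDG, compound up to 114 uM, then 250 nM DJC20/DJC23 substrate (4x stock) for 4 hr at room temperature. NaOH added, 30 min; fluorescence read 540/590 nm.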

In test [10] the target is Calcium and integrin-binding protein 1 (Homo sapiens) (UniProt Q99828). Briefly: Validation qHTS for Identification of Calcium Integrin Binding protein 1 (CIB1) Competitor (AID 1508618). An outline of the steps: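 Fluorescence polarization with 1 uM CIB1-GST and 100 nM FITC-alphaIIb peptide in HEPES pH 7.4, NaCl, 5 mM CaCl2, Tween20. Compounds at up to 114 uM final, preincubated with protein 15 min; read after 15 min more at RT.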
Sequence of Calcium and integrin-binding protein 1 (Homo sapiens) (Q99828 whole entry, looked up): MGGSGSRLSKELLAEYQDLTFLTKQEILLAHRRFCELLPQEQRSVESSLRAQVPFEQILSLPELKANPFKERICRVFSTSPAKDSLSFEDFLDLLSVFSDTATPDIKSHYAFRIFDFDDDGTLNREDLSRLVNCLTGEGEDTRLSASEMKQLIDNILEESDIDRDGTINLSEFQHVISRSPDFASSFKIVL

Results filed as inconclusive are left out. Activity calls are given as the source filed them. Calls follow the shape of the dose curve; as a rule, active = well fitted curve in the direction sought with a large enough effect; inconclusive = small, poorly fitted or top-dose-only effect, or another doubt; inactive = no such curve, though single readings can be large; an effect the other way counts as inactive or inconclusive.

Sequence of Protein phosphatase 1D (Homo sapiens) (O15297 whole entry, looked up): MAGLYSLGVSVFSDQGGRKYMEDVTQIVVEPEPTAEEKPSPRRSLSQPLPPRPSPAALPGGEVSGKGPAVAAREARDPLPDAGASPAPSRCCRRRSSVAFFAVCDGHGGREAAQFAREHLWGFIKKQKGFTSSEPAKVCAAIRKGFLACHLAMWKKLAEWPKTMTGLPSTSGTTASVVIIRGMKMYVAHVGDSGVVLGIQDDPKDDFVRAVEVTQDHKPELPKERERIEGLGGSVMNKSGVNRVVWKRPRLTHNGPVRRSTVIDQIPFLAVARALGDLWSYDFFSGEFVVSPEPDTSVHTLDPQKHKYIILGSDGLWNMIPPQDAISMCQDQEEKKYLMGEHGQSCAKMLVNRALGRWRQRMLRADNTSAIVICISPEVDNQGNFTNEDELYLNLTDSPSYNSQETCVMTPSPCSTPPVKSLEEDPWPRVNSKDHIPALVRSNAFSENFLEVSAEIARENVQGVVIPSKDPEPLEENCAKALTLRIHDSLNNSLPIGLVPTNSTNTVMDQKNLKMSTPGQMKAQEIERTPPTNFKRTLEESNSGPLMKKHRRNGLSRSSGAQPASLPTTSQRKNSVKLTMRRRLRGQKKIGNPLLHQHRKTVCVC
Sequence of Single-stranded DNA cytosine deaminase (Homo sapiens) (Q9GZX7 whole entry, looked up): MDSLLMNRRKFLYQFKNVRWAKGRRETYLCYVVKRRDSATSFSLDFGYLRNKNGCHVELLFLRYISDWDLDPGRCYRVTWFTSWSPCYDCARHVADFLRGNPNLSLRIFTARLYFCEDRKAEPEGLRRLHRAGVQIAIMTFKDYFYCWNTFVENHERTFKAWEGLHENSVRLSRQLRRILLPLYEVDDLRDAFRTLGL

As to `Fc1ccc(C(c2ccc(F)cc2)N2CCNCC2)cc1`, the Potency entry in [1], in [2], in test [5] and in [6] was “inactive” throughout. The compound was classed as inactive in test [3] and in [4].

Consider `CCCCOC(=O)CCCCCCCCC(=O)OCCCC`, for which the Potency result in [1], in test [2] and in test [5] was “inactive” in each case. Also, the outcome in test [3] and in test [4] was inactive.

Regarding `COC(=O)c1c(Cl)c(Cl)c(C(=O)OC)c(Cl)c1Cl`, the Potency entry in test [1], in test [2], in test [5] and in test [6] was “inactive” each time. For the same compound, the result in [3] and in test [4] was inactive.

Take `Cc1nc2n(c(=O)c1CCN1CCC(C(=O)c3ccc(F)cc3)CC1)CCS2`: the Potency result in test [1], in test [2], in test [5] and in test [6] was “inactive” each time. Besides, the compound was classed as inactive in [3] and in [4].

For the compound `CC(NN)c1ccccc1` (stereo not drawn), the Potency entry in test [1], in test [2] and in test [5] was “inactive” in each case. In addition, the result in [3] and in test [4] was inactive.

Regarding `CCOC(=O)NNc1ccc(N(CC)CC(C)O)nn1` (stereo not drawn), the Potency entry in test [1], in test [2] and in test [5] was “inactive” throughout. The compound was classed as inactive in [3].

With `CC(C)OC(=O)c1cc2c(OCC(O)CNC(C)(C)C)cccc2[nH]1` (stereo not drawn), the Potency result in [1], in test [2], in test [5] and in test [6] was “inactive” each time. The compound was classed as inactive in test [3] and in test [4].

In the case of `COC(=O)CCCCC(CCSS/C(CCO)=C(\C)N(C=O)Cc1cnc(C)nc1N)SC(C)=O` (stereo not drawn), the Potency result in test [1], in test [2] and in test [5] was “inactive” throughout. In addition, in test [3], the outcome was inactive.

With `C[C@H](N)C(=O)N[C@@H](C)C(=O)NC1[C@H]2CN(c3nc4c(cc3F)c(=O)c(C(=O)O)cn4-c3ccc(F)cc3F)C[C@@H]12` (stereo partly drawn), the Potency entry in [1], in [2], in test [5] and in [6] was “inactive” throughout. Further, the call in [3] and in test [4] was inactive.

For the compound `O=C(NO)c1ccccc1`, the Potency entry in test [1], in [2], in test [5] and in test [6] was “inactive” each time. In addition, the result in test [3] and in test [4] was inactive.

Take `O=C(CCCl)NCCc1ccccc1`: the Potency entry in test [1], in [2] and in [5] was “inactive” throughout. Besides, the compound was called inactive in test [3].

In the case of `Nc1c2ccccc2nc2ccccc12`, the Potency entry in test [1], in test [2] and in test [5] was “inactive” throughout. The result in [3] was inactive.

As for `CN1Cc2cc(C(=O)N3CCC(C4CCNCC4)CC3)ccc2N[C@@H](CC(=O)O)C1=O`, the Potency result in test [1], in test [2] and in test [5] was “inactive” in each case. The result in [3] and in test [4] was inactive.

With `CCOc1ccc(NS(=O)(=O)c2ccc(N)cc2)nn1`, the Potency result in test [1], in test [2] and in [5] was “inactive” throughout. Moreover, in [3], the call was inactive.

With `C/C=C(/C(=C/C)c1ccc(OC(C)=O)cc1)c1ccc(OC(C)=O)cc1`, the Potency entry in [1], in test [2] and in test [5] was “inactive” in each case. Moreover, the result in test [3] was inactive.

Regarding `CCCOc1ccc2c(c1)CC[C@@H]1[C@@H]2CC[C@]2(C)C(OC)CC[C@@H]12` (stereo partly drawn), the Potency entry in test [1], in [2] and in test [5] was “inactive” in each case. Moreover, the outcome in [3] was inactive.

For `COc1ccc(-n2nc(CCC(=O)N(C)O)cc2-c2ccc(Cl)cc2)cc1`, the Potency result in test [1], in [2] and in test [5] was “inactive” each time. Also, the compound was called inactive in test [3].

`O=[N+]([O-])c1ccc(O)c2ncccc12`: the Potency result in test [1], in test [2] and in [7] was “inactive” throughout. In addition, the outcome in [3] was inactive.

`CCOC(=O)c1ccc(O)c(O)c1`: the Potency entry in [1], in test [2], in [5] and in test [6] was “inactive” throughout. For the same compound, the compound was called inactive in test [3] and in test [4].

For the compound `CC(C)(Oc1ccc(Cl)cc1)C(=O)OCCCOC(=O)C(C)(C)Oc1ccc(Cl)cc1`, the Potency result in test [1], in test [2] and in [5] was “inactive” throughout. The compound was classed as inactive in [3].

As to `C=CCNc1nc(NCC=C)nc(N2CCN(C(c3ccc(F)cc3)c3ccc(F)cc3)CC2)n1`, the Potency entry in test [1], in test [2] and in test [5] was “inactive” throughout. Besides, the outcome in test [3] was inactive.

With `CC1(C)OC(=O)Nc2ccc(Br)cc21`, the Potency entry in test [1], in test [2] and in test [5] was “inactive” throughout. The outcome in test [3] and in [4] was inactive.

With `O=C(CO)[C@@H](O)[C@H](O)[C@@H](O)CO`, the Potency result in test [1], in test [2] and in test [5] was “inactive” in each case. The result in test [3] and in test [4] was inactive.

For the compound `Nc1ncnc2c1ncn2Cc1c(F)cccc1Cl`, the Potency entry in test [1], in test [2] and in test [5] was “inactive” throughout. In [3], the compound was called inactive.

For the compound `CCCCCN(CCCOC)C(=O)C(CCC(=O)O)NC(=O)c1ccc(Cl)c(Cl)c1` (stereo not drawn), the Potency result in test [1], in test [2] and in test [5] was “inactive” each time. Moreover, the result in test [3] and in [4] was inactive.

Take `CCCC(=O)Nc1ccc(O)c(C(C)=O)c1`: the Potency entry in test [1], in test [2] and in test [5] was “inactive” each time. Also, the compound was classed as inactive in [3].

In the case of `Nc1cc(C(F)(F)F)ccc1S`, the Potency in [7] is 22.4 µM (active).

Consider `CCCC(=O)c1cc(O)c(O)cc1O`, for which the Potency in test [7] is 35.5 µM (active).

For `COc1cccc2c1[C@@H]1CN(CCCCn3c(=O)[nH]c4c(sc5ncc(-c6ccccc6)nc54)c3=O)C[C@@H]1CO2`, the call in test [8], in [9] and in test [10] was inactive.

For the compound `CCCCC(CC)COC(=O)c1ccccc1C(=O)O` (stereo not drawn), the Potency result in test [2] and in [5] was “inactive” each time. For the same compound, the outcome in test [4] was inactive.

In the case of `CCCCCCCCCCCCCC[N+](C)(C)C`, the Potency entry in test [2] and in test [5] was “inactive” each time. In addition, the compound was classed as inactive in test [3] and in test [4].

As to `Cc1cc2nc3ccc(=[N+](C)C)cc-3sc2cc1N`, in [2], the Potency result was “inactive”. Moreover, the compound was classed as inactive in test [4]. Moreover, the Potency in test [6] was 35.5 µM (active).

Regarding `CC(C)(C)c1ccc(O)c(O)c1`, the outcome in test [3] was inactive. The Potency entry in test [5] and in test [6] was “inactive” throughout.

In the case of `O=c1[nH]sc2cc(Cl)ccc12`, in test [2], the Potency entry is “inactive”. The Potency in test [5] was 3.55 µM (active).

Regarding `O=C(OCC(O)CO)c1ccccc1Nc1ccnc2c(C(F)(F)F)cccc12` (stereo not drawn), the Potency entry in test [2] and in test [5] was “inactive” throughout. Further, the compound was classed as inactive in test [3] and in test [4].
